The results in this text go back to PubChem BioAssay (EPA / NIEHS).

Structures are written as SMILES. Results filed as inconclusive are left out. Active and inactive are the calls of the source. Rule for the calls: active = hit-call score of the fitted dose curve at least 0.9, where 1 is the maximum; inconclusive = response in the unintended direction; inactive = score below 0.9.

The experiment relates to rat Monoamine Oxidase, MAO-A, Peripheral (MAOAP), gene 29253. In words: NVS_ENZ_rMAOAP: NovaScreen (NVS) Enzymatic Assay for rat Monoamine Oxidase, MAO-A, Peripheral (MAOAP) (AID 2283237). Here is the method:
NVS_ENZ_rMAOAP is a biochemical, single-readout assay that uses extracted gene-proteins from Rat liver mitochondrial membranes in a tissue-based cell-free assay. Measurements were taken 1.17 hours after chemical dosing in a 96-well plate.NVS_ENZ_rMAOAP is one of one assay component(s) measured or calculated from the NVS_ENZ_rMAOAP assay. It is designed to make measurements of enzyme activity, a form of enzyme reporter, as detected with scintillation counting signals by Lysate-based radiodetection technology.Data from the assay component NVS_ENZ_rMAOAP was analyzed into 1 assay endpoint. This assay endpoint, NVS_ENZ_rMAOAP, was analyzed in the positive analysis fitting direction relative to DMSO as the negative control and baseline of activity. Using a type of enzyme reporter, loss-of-signal activity can be used to understand changes in the enzymatic activity as they relate to the gene Maoa. Furthermore, this assay endpoint can be referred to as a primary readout, because this assay has produced multiple assay endpoints where this one serves a enzymatic activity function. To generalize the intended target to other relatable targets, this assay endpoint is annotated to the oxidoreductase intended target family, where the subfamily is monoamine oxidase.
Binding assays used specific radioligands (tritiated, iodinated) with non-radioactive competitive displacement ligands in agonist or antagonist protocols (as indicated) and various reference compounds and inhibitors to titrate specific binding to receptors and transporters. Most enzyme assays (CYPs, kinases, phosphatases, proteases, HDACs) used recombinant protein and specific substrates (fluorescence mostly, some colorimetric and radioactive) and inhibitors, followed by a biochemical separation of substrate and product. All assays for the biochemical HTS were initially run in duplicate at a single concentration (10 uM for CYP450 assays and 25 uM for all others). […] Each assay was run with positive and negative controls, and concurrent controls on every plate. The follow-up (secondary) screen tested active chemical-pairs in concentration series, as well as a few additional assays not tested in the primary screen, some selected negative inactives, and several cases re-run in the concentration series for confirmatory purposes.
The term AC50 denotes the concentration giving half of the maximal activity seen. Consider `CN(C)c1ccc(C(=O)c2ccc(N(C)C)cc2)cc1`, for which the AC50 was 7.24 µM (active).
`CC(C)(O)c1cnn2c(-c3ccc(F)c(-c4c(F)cccc4C#N)c3)cnc2n1`: the outcome was inactive.
In the case of `Nc1ccc([N+](=O)[O-])cc1`, the AC50 was 16.7 µM (active).
On to `CCN(CC)CCO`, for which the outcome was inactive.
As to `Nc1ccc(N=Nc2ccccc2)cc1`, the AC50 is 18.3 µM (active).
As to `CCOc1cccc(C2(N3CCN(c4ccccc4)CC3)CCC(C)CC2)c1` (stereo not given), the AC50 is 13.7 µM (active).
Same read-out and setting: the same measure for `Oc1ccc2ccc3cccc4ccc1c2c34`: 1.18 µM (active); for `[Cl-].[Cl-].[Hg+2]`: 3.19 µM (active).
Same read-out and setting: the same measure for `O=C(N[C@H](c1ccccc1)[C@@H]1CN2CCC1CC2)c1c(Cl)ccc(C(F)(F)F)c1Cl`: 50.6 µM (active).
Turning to `CC(C)(C)OOC(C)(C)CCC(C)(C)OOC(C)(C)C`, the molecule was called inactive.
